Bioassay records deposited in PubChem by National Center for Advancing Translational Sciences (NCATS).
Pf growth 48h: inhibits P. falciparum growth in the first generation, 48 h; P. falciparum luciferase growth in erythrocytes, 48 h; Potency, µM (series often up to 28.7 µM), usual class: inhibitors; 310,000 compounds, 5.9% hits
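Read-out is firefly luciferase luminescence from an integrated reporter in P. falciparum, so falling signal marks reduced parasite growth. Infected erythrocytes were at 2% hematocrit and 0.1% parasitemia (final) in Albumax-supplemented RPMI 1640.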
Pf growth 96h: inhibits malaria parasite growth, 96 h. P. falciparum luciferase reporter growth, 96 h. AID 504834. 320,000 compounds, 6.9% hits. Potency, µM (top dose mostly 28.7 µM), hits mostly inhibitors
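P. falciparum expressing integrated firefly luciferase, in erythrocytes at 2% hematocrit, 0.05% parasitemia, incubated with compounds 96 h at 37 C, 5% CO2. Growth inhibition read as loss of luminescence; two-generation exposure targets delayed-death apicoplast inhibitors.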
AMA1-RON2 inh: inhibitors of Plasmodium falciparum AMA1-RON2 interaction; AID 720542; AlphaScreen AMA1-biotinylated RON2 peptide binding; Potency, µM (highest dose often 58.2 µM), usual class: inhibitors; 360,000 compounds, 0.2% hits; also: nearly all actives have a fitted effect of over 45% in size
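AMA1 (3D7) with his tag at 25 nM final met compounds first, then biotinylated RON2 peptide at 25 nM; detection used donor plus acceptor beads, 10 µg/mL apiece, read by AlphaScreen after 30 min at room temperature.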
HCV inhibitor: HCV inhibition; 340,000 compounds, 3.4% hits; Potency, µM (series often up to 41.8 µM), usual class: inhibitors; AID 651820; Huh7.5.1 HCVcc-Cre infection, luciferase reporter, 44 h
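Luciferase read-out (15 sec integration) after a 15 min room-temperature substrate step quantifies HCVcc-Cre infection. Cells, 1,000 per well, had compound added 4 h post-plating, then virus at ~0.5 moi, and were cultured 44 h.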
Hits are given with their value; – = inactive; ? = inconclusive; · = not tested or not shown; [ ] = remark or other dose. Most compounds without a hit are left out; they make up all but 11% or so of the library. Calls follow the shape of the dose curve; as a rule, active = well fitted curve in the direction sought with a large enough effect; inconclusive = small, poorly fitted or top-dose-only effect, or another doubt; inactive = no such curve, though single readings can be large; an effect the other way counts as inactive or inconclusive.

SMILES	Pf growth 48h	Pf growth 96h	AMA1-RON2 inh	HCV inhibitor
CC(Cc1cccs1)NC(=O)Nc1ccc(Cl)c(Cl)c1 (stereo not given)	·	?	–	?
COC(=O)C1=C(C)N(Cc2ccccc2)C(=NCc2cccc(C(F)(F)F)c2)N[C@H]1c1cccc(F)c1	6.6µM	?	–	?
CC(C(=O)NC1CCCCC1)N1CCN(S(=O)(=O)c2cccs2)CC1 (stereo not given)	–	–	–	–
Cc1c(/C=N\NC(=O)C2(C)CC2(Cl)Cl)cnn1C (stereo not given)	–	–	–	–
CC[C@H](C)[C@H]1O[C@]2(CC[C@@H]1C)C[C@@H]1C[C@@H](CC=C(C)[C@@H](O[C@H]3C[C@H](OC)[C@@H](O[C@H]4C[C@H](OC)[C@@H](O)[C@H](C)O4)[C@H](C)O3)[C@@H](C)C=CC=C3CO[C@@H]4[C@H](O)C(C)=C[C@@H](C(=O)O1)[C@]34O)O2	·	·	–	?
CN1C(=O)/C(=C\c2ccccc2F)Sc2ccc(C(=O)NC3CCN(Cc4ccccc4)CC3)cc21	1.7µM	?	–	4µM
Cc1cc2nc(-c3ccc(SCC(=O)NC(C)C)nc3)[nH]c2cc1C	?	–	·	·
COc1ccc(S(=O)(=O)N2CCCCCC2)cc1C(=O)N(C)CCOc1ccc(Cl)cc1	13µM	?	–	?
CCCOc1ccc(OCCCCNC(C)CC)cc1 (stereo not given)	·	–	–	?
Cn1c(=O)cc(Cl)[nH]c1=O	–	–	–	–
O=C(O)c1ccc(N/N=C/c2ccc(-c3ccccc3Cl)o2)cc1	–	–	–	–
CCOc1ccc(CNCCCSc2ncccn2)cc1	–	10µM	–	–
COC(=O)c1sccc1S(=O)(=O)Nc1ccc(N2CCCCC2)cc1	?	?	14µM	–
COc1cc(/C=N\NC(=O)CC(=O)NCCc2ccccc2)ccc1O	–	10µM	–	?
CC(=O)Nc1ccc(NC(=O)CN(c2ccc(F)cc2)S(=O)(=O)c2ccc3c(c2)OCCO3)cc1	·	8.3µM	–	–
CC(=O)C1C(c2cccc(F)c2)c2c(n[nH]c2C)CC1(C)O (stereo not given)	–	–	–	–
O=C(Nc1ccc2c(c1)OCCO2)c1ccc(Cl)c(S(=O)(=O)N2CCOCC2)c1	2.62µM	–[5.75 µM]	–	·
CC(=O)Nc1ccc(/C(C)=N/Nc2nc(Nc3cccc4ccccc34)nc(N3CCOCC3)n2)cc1	13.1µM	?	–	?
Cc1cc2oc(=O)cc(CN3CCCCC3C)c2cc1C (stereo not given)	10µM	9.3µM	–	–
COc1ccc(SC[C@H](Cc2ccccc2)N2CC[C@@H](C)CCC2=O)cc1	12µM	?	–	?
Cc1cc(NC(=O)CSc2ccc(-c3nc4cc(C)c(C)cc4[nH]3)cn2)no1	3.29µM	–	–	–
Oc1ccc(Cl)cc1-c1cc(-c2cccc(Br)c2)n[nH]1	2.9µM	·	–	11µM
C=CCN=C1N[C@@H](c2ccccc2)C(C(=O)OC)=C(C)N1CC	–	?	–	–
COCCn1ccc2c(OCC(=O)Nc3cccc(NC(C)=O)c3)cccc2c1=O	–	?	–	–
O=C(OCC#CCSc1nnc(-c2ccncc2)o1)c1cccs1	–	12µM	–	–
SMILES	Pf growth 48h	Pf growth 96h	AMA1-RON2 inh	HCV inhibitor
CCOc1cc(C(c2c(C)[nH][nH]c2=O)c2c(C)[nH][nH]c2=O)cc(Br)c1OC	–[0.00184 µM]	–	–	–
CCN(CC)c1ccc(C2C3CCCCC3(O)CCN2C(=O)c2cccs2)cc1 (stereo not given)	?	12µM	–[2.32 µM]	–
CCOc1ccc(NC(=O)CSc2nnnn2-c2ccc(C(N)=O)cc2)cc1	–	–	–	–
Cc1ncoc1C(=O)NC1CCCc2c1cnn2-c1ccc(C(C)(C)C)cc1 (stereo not given)	?	–	–	·
Cc1cccc(S(=O)Cc2ccc(C(=O)NC3CCN(Cc4ccccc4)CC3)o2)c1 (stereo not given)	–	?	–	?
CN(C)S(=O)(=O)N1CCCC(C(=O)c2ccc(-c3ccccc3)cc2)C1 (stereo not given)	–	?	–	–
COc1ccc(NC(=O)COc2cccc3c2OC(C)(C)C3)cc1OC	–	?	–	6.3µM
CN(CC(=O)Nc1ccc(Cl)c(C(F)(F)F)c1)C(=O)c1cccc(N2C(=O)CCC2=O)c1	–	?	–	–
CC(=O)N1CCN(C(=O)c2oc3ccccc3c2C)CC1	–	–	–	–
OCC1(Cc2ccc(Cl)cc2)CCN(Cc2ccccc2F)CC1	13µM	?	–	–
COc1ccc(C(c2nnnn2C2CCCCC2)N2CCN(c3ccc(OC)cc3)CC2)cc1 (stereo not given)	12µM	·	?	?
COC(=O)Cc1c(O)ccn(Cc2ccc3c(c2)OCO3)c1=O	–	?	–	–
CCOc1ccc(CNC(=O)CCCc2cn(C)c3ccccc23)cc1OC	–	?	–	?
C=C1C(=O)O[C@H]2C[C@@H](C)[C@@H]3C=CC(=O)[C@@]3(C)C[C@H]12	5.2µM	8.3µM	–	–
O=C(CN(C(=O)CSc1nnc(COc2ccccc2)o1)c1ccc(F)cc1)NC1CCCC1	–	–	–	?
CCN(Cc1ccccc1)C(=O)CCS(=O)(=O)c1cc2c(cc1Cl)NC(=O)CO2	–	?	–	–
CCC(Oc1ccccc1)C(=O)NCCOC (stereo not given)	–	–	–[2.32 µM]	–
C[C@@]12C(=O)N(c3cccc(F)c3)C(=O)N1[C@H](c1ccc(Cl)cc1)[C@@H]1C(=O)N(C3CCCCC3)C(=O)[C@@H]12	11.7µM	–	–	?
N#Cc1ccc(C23CC4(C2)[C@H](CN(Cc2ccc(-c5ccccc5)cc2)[C@@H]4c2ccccc2)C3c2ccc(C(F)(F)F)cc2)cc1 (stereo not given in full)	14.7µM	?	–	–
CCCCn1c(=O)c2c(nc3n2CCCN3Cc2ccccc2)n(C)c1=O	5.2µM	?	–	–
Cn1ncc([N+](=O)[O-])c1C(=O)N/N=C/c1cccc([N+](=O)[O-])c1	–	–	–	–
CCOc1nc(Nc2ccc(OC)cc2OC)nc(OCC)n1	–	–	–	–
COc1ccccc1CNC(=O)c1cc(-c2cccnc2)nc2ccccc12	10.4µM	–	–	?
COc1ccc(-n2nnnc2/C=C/Nc2cc(C(F)(F)F)ccc2OC)cc1	?	?	–	?
COc1ccc(C(=O)NCCc2nnc3ccc(SCC(=O)Nc4ccccc4F)nn23)cc1	–	–	–	–
CCOC(=O)C1=C(C)N=C2SC(CC)C(=O)N2C1c1cccc(F)c1 (stereo not given)	–	10µM	–	–
O=C(NNC(=S)NC1CCCCC1)c1ccccc1O	–	2.3µM	–	?
CCOC(=O)N1CCN(C(=O)c2ccc(Cn3c(=S)[nH]c4cc5c(cc4c3=O)OCO5)cc2)CC1	13.1µM	?	–	?
C[C@@]12C(=O)N(c3cccc(Cl)c3)C(=O)N1[C@H](c1ccc(Cl)cc1)[C@@H]1C(=O)N(C3CCCCC3)C(=O)[C@@H]12	?	?	–	–
